Test results taken from PubChem BioAssay AID1626 (SRMLSC, 2009).
Several values for one entry are separate records, joined by “and”; a condition that tells them apart may be missing. Equal entries are not always repeated. Screen size: about 220,000 compounds; about 2,000 (0.91%) were called active. Another 2% or so got no clear call; they are omitted. These entries were drawn from the full list. Measured potencies and affinities stand elsewhere. A number with no mark means an inactive call. Cut-off read from the data, not from the text of the source: inconclusive = inhibition above about 80% without an active follow-up result; inactive = below that; test concentration not stated here.

Test: M. tuberculosis H37Rv growth inhibitors, H37Rv strain (AID 1626);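 note: bacteria incubated seven days before Alamar blue readout; 0% = bacteria only wells and 100% = bacteria with antibiotic wells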
Conditions: stronger effect = higher value, concentration not given here

Structure (SMILES) | inhibition
N#Cc1cnn2c1nc(N1CCOCC1)c1ccccc12 | 3.61%
O=C(O)c1ccc(/C=N/NC(=O)c2ccc(NS(=O)(=O)c3cccs3)cc2)cc1 | 7.29%
CC(=O)/C(=C/N(C)C)C(=O)Nc1ccc(Cl)cc1Cl | 5.27%
CN(C)CCNC(=S)Nc1ccc(Cl)cc1Cl | 3.74%
Cc1cc(=O)n2nc(N3CCC(C(=O)N4CCN(C)CC4)CC3)sc2n1 | -6.22%
CCN(CC)S(=O)(=O)c1ccc(C)c(NC(=O)Cn2cnc3cc([N+](=O)[O-])ccc3c2=O)c1 | -5.31%
COc1ccc(-c2nnc(SCC(=O)N3CCc4ccccc4C3)o2)cc1 | 55.5%
O=C(CSc1nnc(-c2ccccc2)o1)N1CCc2ccccc2C1 | 0.6%
COc1ccc(NC(=O)C(OC)c2ccccc2)cc1Cl (stereo not given) | 4.82%
COc1cccc(CNc2ccc(F)c(Cl)c2)c1OC | 9.35%
O=C(/C=C/c1ccc(Cl)cc1)NCc1ccco1 | -3.37%
CCn1c(SCC(=O)Nc2ccc(C)cc2)nc2nc3c(cc2c1=O)COC(C)(C)C3 | 11.8%
Nc1o[nH]c(=O)c1Cc1ccccc1 | -2.12%
CCOC(=O)c1sc(NC(=O)CNCc2cccnc2)c(C(=O)OCC)c1C | 0.97%
CCOC(=O)c1sc(NC(=O)CCN2C(=O)c3ccccc3C2=O)c(C(=O)OCC)c1C | -2.12%
CC1CCN(CC(=O)NCc2ccco2)CC1 | -7.7%
COC(=O)c1sccc1NC(=O)COc1cccc(C)c1 | 0.14%
Cc1cc(CSc2ccccc2)ccc1NC(=O)c1ccc(CN2CCOCC2)cc1 | 7.66%
O=C(Nc1ccc(CN2CCOCC2)cc1)c1ccc(-c2cccc(Cl)c2)o1 | 8.55%
O=C(NC(=S)Nc1ccc(CN2CCOCC2)cc1)c1ccc(-c2ccc(Br)cc2)o1 | 42.5%
NC(=O)c1ccc(NC(=O)c2ccc(CN3CCOCC3)cc2)cc1 | -7.24%
CC(OC(=O)c1ccccc1Oc1ccccc1)C(=O)NC1CC1 (stereo not given) | 4.72%
O=S(=O)(Nc1nc2ccccc2nc1-[n+]1ccccc1)c1ccc(Cl)cc1 | -0.65%
Nc1cc2c3c(cccc3c1)C(=O)N(CCN1CCCC1)C2=O | 18.6%

Structure (SMILES) | inhibition
O=C1c2cccc3cc([N+](=O)[O-])cc(c23)C(=O)N1c1ccccc1O | 6.45%
Cc1nn(-c2ccccc2)c(Cl)c1C(=O)NCC(=O)O | 4.16%
Fc1cccc(-n2ncc(-c3nnnn3-c3ccccc3)c2C(F)(F)F)c1 | -6.57%
O=[N+]([O-])c1c(NCc2ccco2)ccc2nonc12 | -3.46%
CC(=O)OCCCNc1cc(Sc2ccc(Cl)cc2)c2nonc2c1[N+](=O)[O-] | 8.58%
CC(=O)OCCNc1cc(Sc2nc3ccccc3[nH]2)c2nonc2c1[N+](=O)[O-] | -3.19%
O=[N+]([O-])c1c(NCCCO)cc(Sc2ccc(Cl)cc2)c2nonc12 | 53.5%
O=[N+]([O-])c1c(NCCCO)cc(SCc2ccco2)c2nonc12 | 74.7%
CC(=O)OCCCNc1cc(Sc2ccc(C)cc2)c2nonc2c1[N+](=O)[O-] | 13.8%
CCC(=O)OCCNc1cc(Sc2nc3ccccc3[nH]2)c2nonc2c1[N+](=O)[O-] | 42.4%
N/C(=N\OC(=O)COc1ccccc1Cl)c1ccc(Cl)cc1 | 7.15%
COc1cc2c(cc1OC)CN(C(=O)CSc1nc(N)c(C#N)cc1C#N)CC2 | -0.19%
CCN(CC)CCN(C(=O)c1ccc(Br)s1)c1nc2cc3c(cc2s1)OCO3 | 4.27%
CCCCNC(=O)CCCCC(=O)N/N=C/c1ccccc1Cl | -1.94%
COc1ccc(O)c(C2=Nc3ccccc3N=C(c3ccco3)C2)c1 | 6.13%
COc1ccc(NC(=O)NC2CCCCC2C)cc1 (stereo not given) | 0.36%
COc1ccc(C2(C(=O)N3CCCC3)CCOCC2)cc1OC | -12.9%
CCN(CC)C(=O)CC(c1ccc2c(c1)OCO2)c1c(OC)cc(OC)c2c(-c3ccccc3)cc(=O)oc12 (stereo not given) | -2.83%
COc1cc(OC)c2c(-c3ccccc3)cc(=O)oc2c1C(CC(=O)N1CCCC1)c1ccc2c(c1)OCO2 (stereo not given) | 0.92%
COc1cc(OC)c2c(-c3ccccc3)cc(=O)oc2c1C(CCN1CCCC1)c1ccc2c(c1)OCO2 (stereo not given) | 77%
CCN(CC)CCC(c1ccc(N(C)C)cc1)c1c(OC)cc(OC)c2c(-c3ccccc3)cc(=O)oc12 (stereo not given) | 14.1%
COc1cc(OC)c2c(-c3ccccc3)cc(=O)oc2c1C(CC(=O)N1CCOCC1)c1ccc2c(c1)OCO2 (stereo not given) | 0.96%
COc1cc(OC)c2ccc(=O)oc2c1C(CCN1CCCC(C)C1)c1ccc2c(c1)OCO2 (stereo not given) | -5.64%
CCN(CC(=O)NCc1ccc(F)cc1)CC(=O)Nc1ccccc1-c1ccccc1 | -6.65%

Structure (SMILES) | inhibition
C=CCN1C(=O)C(CC(=O)Nc2ccccc2F)S/C1=N\c1nccs1 (stereo not given) | 6.25%
CCCNC(=O)C(=O)NCCC1=CCCCC1 | -4.88%
COc1cccc(OC)c1C(=O)Nc1c(C)n(C)n(-c2ccccc2)c1=O | 0.17%
O=C(COc1ccc(Br)cc1CO)Nc1ccc(F)cc1 | 9.43%
CCCCN(C)C(=O)C(Cc1ccccc1)NS(=O)(=O)c1ccc2c(c1)CCC(=O)N2 (stereo not given) | -4.66%
CNC(=S)N(Cc1ccco1)Cc1cc2cc(OC)ccc2[nH]c1=O | -3.07%
CCCCCCNC(=O)N1C/C=C\C(c2ccc(OC)cc2)N(Cc2ccc(F)cc2)C(=O)C1 (stereo not given) | -0.25%
C[n+]1c2n(c3ccccc31)N=C(c1ccc(-c3ccccc3)cc1)CS2 | 5.47%
C[n+]1c2n(c3ccccc31)N=C(c1ccccc1)CS2 | -4.82% and 0%
O=C(N/N=C/c1ccc2c(c1)OCO2)c1ccc(COc2cccc3cccnc23)cc1 | 0.48%
COCC(=O)NNC(=S)Nc1cccc(C)c1C | 9.36%
COC(=O)c1ccc(C(=O)OC)c(NC(=S)N2CCOCC2)c1 | 5.12%
CCN(CC)C(=O)CSc1nnc2nnc3cc(OC)ccc3n12 | 44%
CCN(CC)C(=O)CSc1nnc2nnc3cc(C)ccc3n12 | 65.9%
CCOc1ccc(-c2onc(C(F)(F)F)c2-c2cscn2)c(O)c1 | 6.75%
COc1cc(/C=C/C(=O)O)cc(S(=O)(=O)Nc2ccccc2Oc2ccccc2)c1OC | -0.26%
CSc1sc(C(=O)N2CCCCC2)c(-c2cccs2)c1C#N | -3.75%
COc1ccc(C2=NC(C(F)(F)F)(C(F)(F)F)c3c(n(C)c(=O)n(C)c3=O)N2)cc1 | -0.04%
Cn1c2c(c(=O)n(C)c1=O)C(C(F)(F)F)(C(F)(F)F)N=C(c1ccccc1Cl)N2 | -9.88%
CCOC(=O)c1c(CN2CCC(C)CC2)n(C)c2cc(Br)c(OC)cc12 | 11.6%
COc1ccccc1NS(=O)(=O)c1cc(C)ccc1C | -7.48%
CC(NC(=O)c1ccccc1F)c1nnc(SCc2nc3ccccc3c(=O)[nH]2)n1C (stereo not given) | -3.02%
O=c1[nH]cnc2sc(-c3ccccc3)cc12 | 40%
Cc1c(-c2ccccc2)sc2nc[nH]c(=S)c12 | 89.6%

Structure (SMILES) | inhibition
Cc1sc2nc(Cc3ccccc3)[nH]c(=O)c2c1-c1ccccc1 | -4.69%
CNc1ncnc2sc(-c3ccccc3)cc12 | -0.065%
c1ccc2c(c1)NC1(CCCCCC1)n1c-2nc2ccccc21 | -3.46%
COc1ccc(CCn2c(-c3ccc(Cl)cc3)n[nH]c2=S)cc1OC | 1.97%
COc1ccc(C(=O)NCCc2nnc3ccc(SCC(=O)Nc4cc(C)on4)nn23)cc1 | 14.5%
COc1ccc(C(CC(=O)Nc2nccs2)n2cccc2)cc1 (stereo not given) | -4.49%
CCOC(=O)c1nnn(-c2ccc([N+](=O)[O-])cc2[N+](=O)[O-])c1C | -6.3%
O=[N+]([O-])c1ccc(-n2nnnc2-c2ccccc2)cc1 | 1.98%
Cc1ccc(-c2csc3nc(C)n(N)c(=O)c23)cc1 | 3.11%
COc1ccc(C(=O)COC(=O)CNC(=O)C2CCCCC2)c(OC)c1 | -2.99%
COc1ccc(O)c(C(=O)CC(=O)c2ccccc2)c1 | 0.06%
COc1ccc(O)c(C(=O)CC(=O)c2ccc(F)cc2)c1 | -1.1%
COc1ccccc1CCNC(=O)Cc1cccs1 | 4.99%
Cc1cccc(N(CC(N)=O)S(C)(=O)=O)c1C | 9.11%
Cc1ccc2nc(NC(=O)C(NS(=O)(=O)c3cccc4nsnc34)C(C)C)sc2c1 (stereo not given) | 11.5%
COc1ccc(NC(=S)NCc2ccco2)c(OC)c1 | -0.51%
CCOc1ccc(CCNC(=O)CSc2cc(=O)n(C)c3cc(Cl)ccc23)cc1OCC | -8.35%
CC(=O)Nc1ccc(N/C=C/C(=O)c2ccc(C)o2)cc1 | 7.24%
COc1ccc(C(=O)/C=C(\C)Nc2ccc3c(c2)OCO3)cc1 | 53.2%
COc1ccc(OC)c(N/C(C)=C/C(=O)c2ccc(C)o2)c1 | -3.01%
CCOc1ccc(N/C(C)=C/C(=O)c2ccc3c(c2)OCCO3)cc1 | 77.8%
COC(=O)c1ccc(N/C=C\C(=O)c2ccc3c(c2)OCO3)cc1 | 17.8%
COc1ccc(N/C=C\C(=O)c2ccc3c(c2)OCO3)cc1 | 77.1%
